Measured values published in PubChem BioAssay AID1159580 (chemical genetic matrix, 2015).
“And” between values parts separate entries of the source, which are not always exact repeats. Identical values can stand only once. Out of some 5,500 compounds screened, about 2,000 (36%) were called active. Inconclusive results (about 18%) are left out. No stated cut-off is given here; in the data, active means normalized growth mostly below about 0.91 (no sharp cut-off); inconclusive means no clear call, values can overlap the other calls; inactive means mostly above about 0.92. Some of the results follow. Where a SMILES comes first, the peptide text is derived from it. The star is where a group is joined. For = O=C*

Test: chemical genetic growth profiling, strain panel (AID 1159580);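 further: tested at 20 µM; growth read once vehicle control cultures reached saturation at 30 °C; 1 = growth at the plate median or of vehicle wells; lower values mean less growth of the strain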
Settings: growth OD

Measured: normalized growth

CSCCC(NC=O)C(=O)NC(Cc1ccccc1)C(=O)O (stereo not drawn) (For-Met-Phe-OH; configuration not given here)
inactive: S. cerevisiae deletion strains, locus YAL013W, strain DEP1, active compounds read low 1.02 | S. cerevisiae deletion strains, locus YBR021W, strain FUR4, active compounds read low 1.04 | S. cerevisiae deletion strains, locus YBR229C, strain ROT2, active compounds read low 1.01 | S. cerevisiae deletion strains, locus YCL029C, strain bik1, active compounds read low 1.03 | S. cerevisiae deletion strains, locus YDL035C, strain GPR1, active compounds read low 1.03 | S. cerevisiae deletion strains, locus YDL074C, strain BRE1, active compounds read low 1.02 | S. cerevisiae deletion strains, locus YDL101C, strain DUN1, active compounds read low 1.01 | S. cerevisiae deletion strains, locus YDL134C, strain PPH21, active compounds read low 1.03 | S. cerevisiae deletion strains, locus YDL185W, strain tfp1, active compounds read low 1.02 | S. cerevisiae deletion strains, locus YDL192W, strain arf1, active compounds read low 1.02 | S. cerevisiae deletion strains, locus YDR101C, strain arx1, active compounds read low 0.998 | S. cerevisiae deletion strains, locus YDR150W, strain NUM1, active compounds read low 1.01 | S. cerevisiae deletion strains, locus YDR162C, strain NBP2, active compounds read low 1.01 | S. cerevisiae deletion strains, locus YDR318W, strain mcm21, active compounds read low 1.02 | S. cerevisiae deletion strains, locus YDR388W, active compounds read low 1.02 | S. cerevisiae deletion strains, locus YDR502C, strain sam2, active compounds read low 1.01 | S. cerevisiae deletion strains, locus YEL061C, strain CIN8, active compounds read low 1.01 | S. cerevisiae deletion strains, locus YER110C, active compounds read low 1.02 | S. cerevisiae deletion strains, locus YER155C, strain BEM2, active compounds read low 1 | S. cerevisiae deletion strains, locus YER167W, strain BCK2, active compounds read low 1 | S. cerevisiae deletion strains, locus YGL078C, strain dbp3, active compounds read low 1.01 | S. cerevisiae deletion strains, locus YGL086W, strain mad1, active compounds read low 1 | S. cerevisiae deletion strains, locus YGL248W, strain PDE1, active compounds read low 1 | S. cerevisiae deletion strains, locus YGR135W, strain pre9, active compounds read low 1.02 | S. cerevisiae deletion strains, locus YGR229C, strain SMI1, active compounds read low 1.02 | S. cerevisiae deletion strains, locus YGR252W, strain gcn5, active compounds read low 1.03 | S. cerevisiae deletion strains, locus YHR030C, strain SLT2, active compounds read low 1.01 and 1.07 | S. cerevisiae deletion strains, locus YHR079C, strain IRE1 (second series), active compounds read low 1.02 | S. cerevisiae deletion strains, locus YHR079C, strain IRE1, active compounds read low 1.04 | S. cerevisiae deletion strains, locus YHR094C, strain hxt1, active compounds read low 1.02 | S. cerevisiae deletion strains, locus YHR129C, strain ARP1, active compounds read low 1 | S. cerevisiae deletion strains, locus YHR200W, strain rpn10, active compounds read low 1.03 | S. cerevisiae deletion strains, locus YIL066C, strain RNR3, active compounds read low 1.01 | S. cerevisiae deletion strains, locus YIL073C, strain SPO22, active compounds read low 1.08 | S. cerevisiae deletion strains, locus YIL125W, strain kgd1, active compounds read low 1.01 | S. cerevisiae deletion strains, locus YIR030C, strain dcg1, active compounds read low 1.01 | S. cerevisiae deletion strains, locus YJL095W, strain BCK1, active compounds read low 1 and 1.06 | S. cerevisiae deletion strains, locus YJL134W, strain LCB3, active compounds read low 1 | S. cerevisiae deletion strains, locus YJL168C, strain set2, active compounds read low 1.01 | S. cerevisiae deletion strains, locus YJL187C, strain SWE1 (second series), active compounds read low 1.01 | S. cerevisiae deletion strains, locus YJR043C, strain POL32, active compounds read low 1.01 | S. cerevisiae deletion strains, locus YJR066W, strain TOR1, active compounds read low 1.01 | S. cerevisiae deletion strains, locus YKL009W, strain mrt4, active compounds read low 1.02 | S. cerevisiae deletion strains, locus YKL068W, active compounds read low 1.01 | S. cerevisiae deletion strains, locus YKL085W, strain MDH1 (second series), active compounds read low 1.01 | S. cerevisiae deletion strains, locus YKL085W, strain MDH1, active compounds read low 1.01 | S. cerevisiae deletion strains, locus YKL190W, strain CNB1, active compounds read low 1.01 | S. cerevisiae deletion strains, locus YKR001C, strain vps1, active compounds read low 1.02 | S. cerevisiae deletion strains, locus YLR039C, strain RIC1, active compounds read low 1.06 | S. cerevisiae deletion strains, locus YLR058C, strain SHM2, active compounds read low 1.01 | S. cerevisiae deletion strains, locus YLR102C, strain apc9, active compounds read low 1.02 | S. cerevisiae deletion strains, locus YLR113W, strain HOG1, active compounds read low 0.978 | S. cerevisiae deletion strains, locus YLR262C, strain YPT6, active compounds read low 1.04 | S. cerevisiae deletion strains, locus YLR268W, strain sec22, active compounds read low 1.02 | S. cerevisiae deletion strains, locus YLR330W, strain CHS5, active compounds read low 1.01 | S. cerevisiae deletion strains, locus YLR342W, strain FKS1 (second series), active compounds read low 1.03 | S. cerevisiae deletion strains, locus YLR371W, strain rom2, active compounds read low 1.02 | S. cerevisiae deletion strains, locus YLR418C, strain cdc73, active compounds read low 1.06 | S. cerevisiae deletion strains, locus YML016C, strain PPZ1, active compounds read low 0.999 | S. cerevisiae deletion strains, locus YML032C, strain rad52, active compounds read low 1.02 | S. cerevisiae deletion strains, locus YML124C, strain tub3, active compounds read low 1.01 | S. cerevisiae deletion strains, locus YMR078C, strain ctf18, active compounds read low 1.01 | S. cerevisiae deletion strains, locus YMR223W, strain ubp8, active compounds read low 1.02 | S. cerevisiae deletion strains, locus YMR263W, strain SAP30, active compounds read low 1.01 | S. cerevisiae deletion strains, locus YMR307W, strain GAS1, active compounds read low 1.04 | S. cerevisiae deletion strains, locus YNL067W, strain RPL9B, active compounds read low 1.02 | S. cerevisiae deletion strains, locus YNL128W, strain TEP1, active compounds read low 1.04 | S. cerevisiae deletion strains, locus YNL183C, strain NPR1, active compounds read low 0.989 | S. cerevisiae deletion strains, locus YNL233W, strain BNI4, active compounds read low 1 | S. cerevisiae deletion strains, locus YNL250W, strain rad50, active compounds read low 1.01 | S. cerevisiae deletion strains, locus YNL271C, strain bni1, active compounds read low 1.02 | S. cerevisiae deletion strains, locus YNL298W, strain CLA4, active compounds read low 1.03 | S. cerevisiae deletion strains, locus YNL307C, strain MCK1, active compounds read low 1.03 | S. cerevisiae deletion strains, locus YNL322C, strain KRE1, active compounds read low 1.01 | S. cerevisiae deletion strains, locus YNR052C, strain pop2, active compounds read low 1.02 | S. cerevisiae deletion strains, locus YOL006C, strain TOP1, active compounds read low 0.99 | S. cerevisiae deletion strains, locus YOL012C, strain htz1 0.63 | S. cerevisiae deletion strains, locus YOL147C, strain pex11, active compounds read low 1.03 | S. cerevisiae deletion strains, locus YOR061W, strain CKA2, active compounds read low 1 | S. cerevisiae deletion strains, locus YOR069W, strain VPS5, active compounds read low 1.01 | S. cerevisiae deletion strains, locus YOR136W, strain idh2, active compounds read low 1.02 | S. cerevisiae deletion strains, locus YOR144C, strain elg1, active compounds read low 1.01 | S. cerevisiae deletion strains, locus YOR184W, strain ser1, active compounds read low 1.02 | S. cerevisiae deletion strains, locus YOR231W, strain MKK1, active compounds read low 1.02 | S. cerevisiae deletion strains, locus YOR316C, strain cot1, active compounds read low 1.03 | S. cerevisiae deletion strains, locus YPL055C, strain LGE1, active compounds read low 0.997 | S. cerevisiae deletion strains, locus YPL241C, strain CIN2, active compounds read low 1 | S. cerevisiae deletion strains, locus YPL256C, strain CLN2, active compounds read low 1.07 | S. cerevisiae deletion strains, locus YPR119W, strain clb2, active compounds read low 1.01 | S. cerevisiae deletion strains, locus YPR141C, strain kar3, active compounds read low 1.01 | S. cerevisiae deletion strains, locus YPR163C, strain tif3, active compounds read low 1.01 | S. cerevisiae deletion strains, locus YPR167C, strain met16, active compounds read low 1.03 | S. cerevisiae deletion strains, strain wtn01, active compounds read low 1.04 | S. cerevisiae strains, strain wild type, active compounds read low 1.01
